Measurements reported in PubChem BioAssay (EPA / NIEHS).
Inconclusive results are not listed. Active and inactive are the calls of the source. Rule for the calls: active = hit-call score of the fitted dose curve at least 0.9, where 1 is the maximum; inconclusive = response in the unintended direction; inactive = score below 0.9.

Biological target: human Matrix Metalloproteinase-9 (MMP9), MMP9 (gene 4318) (UniProt P14780)
Assay: NVS_ENZ_hMMP9: NovaScreen (NVS) Enzymatic Assay for human Matrix Metalloproteinase-9 (MMP9) (AID 2283190);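 note: cell-free recombinant MMP9 protease activity read by fluorescent substrate signal; active means inhibition seen as loss of fluorescence signal versus DMSO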
Method in brief: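 Cell-free recombinant MMP9 enzyme activity measured by fluorescence intensity 1 h after dosing. Primary screen in duplicate at 25 uM, actives followed in concentration series; loss of signal relative to DMSO.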

human Matrix Metalloproteinase-9 (MMP9), MMP9 (gene 4318), sequence (P14780 whole entry, looked up): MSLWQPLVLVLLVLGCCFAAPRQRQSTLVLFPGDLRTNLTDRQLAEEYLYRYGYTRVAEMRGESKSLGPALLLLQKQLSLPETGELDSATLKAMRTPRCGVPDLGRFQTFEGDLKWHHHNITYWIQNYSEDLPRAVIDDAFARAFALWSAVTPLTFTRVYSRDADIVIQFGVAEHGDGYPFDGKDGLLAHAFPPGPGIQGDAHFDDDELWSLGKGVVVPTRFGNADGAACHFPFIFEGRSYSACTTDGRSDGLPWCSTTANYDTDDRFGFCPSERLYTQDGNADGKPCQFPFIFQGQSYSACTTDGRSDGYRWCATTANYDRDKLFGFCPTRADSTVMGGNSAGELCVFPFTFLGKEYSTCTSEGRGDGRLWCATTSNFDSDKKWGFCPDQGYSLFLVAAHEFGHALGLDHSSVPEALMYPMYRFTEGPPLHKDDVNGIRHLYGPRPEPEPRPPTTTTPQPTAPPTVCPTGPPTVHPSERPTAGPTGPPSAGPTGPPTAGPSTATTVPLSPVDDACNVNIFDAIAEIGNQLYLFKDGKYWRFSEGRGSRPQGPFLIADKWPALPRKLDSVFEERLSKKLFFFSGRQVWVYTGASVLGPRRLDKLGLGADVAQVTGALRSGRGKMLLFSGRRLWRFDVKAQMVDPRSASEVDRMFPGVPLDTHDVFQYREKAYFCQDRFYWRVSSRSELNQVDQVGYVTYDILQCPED

SMILES	AC50
CCCCOCCOCCOC(C)=O	1.23 µM (active)
CCCCCCCC(=O)OCC(COC(=O)CCCCCCC)OC(=O)CCCCCCC	4.96 µM (active)
CC(C)c1cccc(C(C)C)c1N	6.9 µM (active)
CCCSSCCC	6.62 µM (active)
CC=C(C)C=CC=C(C)C	4.96 µM (active)
CCC(C)(O)CCCC(C)C (configuration not stated)	0.972 µM (active)
CCCCOC(=O)CCC(C)=O	6.97 µM (active)
CCCCCCOC(=O)CCCCC(=O)OCCCCCC	7.16 µM (active)

Biological target: human Phosphodiesterase 10 (PDE10), PDE10A (gene 10846) (UniProt Q9Y233)
Assay: NVS_ENZ_hPDE10: NovaScreen (NVS) Enzymatic Assay for human Phosphodiesterase 10 (PDE10) (AID 2283195)
Method in brief: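 Fluorescence/mobility-shift readout of PDE10A enzyme activity, taken 1 h post-dosing. Primary screen in duplicate at 25 uM; actives (e.g. ≥30% inhibition) retested as singleton concentration-response, top concentration 50 uM.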

human Phosphodiesterase 10 (PDE10), PDE10A (gene 10846), sequence (Q9Y233 whole entry, looked up): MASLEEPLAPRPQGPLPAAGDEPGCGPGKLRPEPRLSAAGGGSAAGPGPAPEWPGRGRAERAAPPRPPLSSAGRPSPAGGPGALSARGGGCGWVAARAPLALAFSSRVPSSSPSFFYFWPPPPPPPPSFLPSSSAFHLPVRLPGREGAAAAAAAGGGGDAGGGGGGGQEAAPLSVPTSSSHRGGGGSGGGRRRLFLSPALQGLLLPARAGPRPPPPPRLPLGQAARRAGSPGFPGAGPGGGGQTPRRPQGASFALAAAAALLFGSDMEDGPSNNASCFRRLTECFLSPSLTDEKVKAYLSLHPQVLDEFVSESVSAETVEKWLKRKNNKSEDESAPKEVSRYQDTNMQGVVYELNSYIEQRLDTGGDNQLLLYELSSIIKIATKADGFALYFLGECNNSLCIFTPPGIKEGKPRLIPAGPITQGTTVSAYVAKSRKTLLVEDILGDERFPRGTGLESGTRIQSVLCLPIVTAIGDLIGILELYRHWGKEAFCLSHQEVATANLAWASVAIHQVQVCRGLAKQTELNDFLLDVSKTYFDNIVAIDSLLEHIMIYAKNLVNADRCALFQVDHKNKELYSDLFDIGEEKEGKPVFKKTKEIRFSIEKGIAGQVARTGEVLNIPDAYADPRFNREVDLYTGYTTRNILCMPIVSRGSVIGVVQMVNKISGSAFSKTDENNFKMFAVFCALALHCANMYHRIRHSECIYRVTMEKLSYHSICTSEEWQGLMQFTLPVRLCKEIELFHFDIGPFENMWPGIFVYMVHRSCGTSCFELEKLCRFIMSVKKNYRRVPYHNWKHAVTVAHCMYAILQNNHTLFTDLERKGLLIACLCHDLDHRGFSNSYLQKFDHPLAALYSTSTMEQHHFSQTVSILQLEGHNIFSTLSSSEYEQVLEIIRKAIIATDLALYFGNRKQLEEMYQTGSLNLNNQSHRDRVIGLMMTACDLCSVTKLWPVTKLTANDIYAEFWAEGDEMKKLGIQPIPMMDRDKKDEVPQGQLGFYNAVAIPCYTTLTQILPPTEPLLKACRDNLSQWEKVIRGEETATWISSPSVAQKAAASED

SMILES	outcome	AC50
CCCCOCCOCCOC(C)=O	inactive	–
Cn1cccc1	–	5.59 µM (active)
CCCSSCCC	inactive	–
CC(=O)OC(C)c1ccccc1 (configuration not stated)	inactive	–
CCCCOCC(C)O (configuration not stated)	inactive	–
CC=C(C)C=CC=C(C)C	inactive	–
CC1(C)C(=O)N(CO)C(=O)N1CO	–	46.5 µM (active)
CCCCCC1=CCCC1=O	inactive	–
CCC1(C)C(=O)N(Cl)C(=O)N1Cl (configuration not stated)	–	20.7 µM (active)
C=CC(=O)O[C@H]1C[C@@H]2CC[C@@]1(C)C2(C)C	–	3.57 µM (active)
C=C(C)C1CC=C(C)C(OC(C)=O)C1 (configuration not stated)	inactive	–
[Cl][Sc]([Cl])[Cl]	–	1.67 µM (active)
O=C1CCCCCCCCCCC1	inactive	–
CCN(CC)c1cccc(C)c1	inactive	–
CC(=O)OC1CCCCC1	inactive	–
O=C1CCCCCCCCCCCN1	inactive	–

Biological target: human Phosphoinositide 3-kinase alpha (PI3Ka), PIK3CA (gene 5290) (UniProt P42336)
Assay: NVS_ENZ_hPI3Ka: NovaScreen (NVS) Enzymatic Assay for human Phosphoinositide 3-kinase alpha (PI3Ka) (AID 2283196)
Method in brief: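 Recombinant human PI3Kα with fluorescent substrate, 1 h, product separated by electrophoretic mobility shift; 25 uM duplicate screen, hits (e.g., 30% inhibition) retested singly up to 50 uM; loss of signal vs DMSO.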

human Phosphoinositide 3-kinase alpha (PI3Ka), PIK3CA (gene 5290), sequence (P42336 whole entry, looked up): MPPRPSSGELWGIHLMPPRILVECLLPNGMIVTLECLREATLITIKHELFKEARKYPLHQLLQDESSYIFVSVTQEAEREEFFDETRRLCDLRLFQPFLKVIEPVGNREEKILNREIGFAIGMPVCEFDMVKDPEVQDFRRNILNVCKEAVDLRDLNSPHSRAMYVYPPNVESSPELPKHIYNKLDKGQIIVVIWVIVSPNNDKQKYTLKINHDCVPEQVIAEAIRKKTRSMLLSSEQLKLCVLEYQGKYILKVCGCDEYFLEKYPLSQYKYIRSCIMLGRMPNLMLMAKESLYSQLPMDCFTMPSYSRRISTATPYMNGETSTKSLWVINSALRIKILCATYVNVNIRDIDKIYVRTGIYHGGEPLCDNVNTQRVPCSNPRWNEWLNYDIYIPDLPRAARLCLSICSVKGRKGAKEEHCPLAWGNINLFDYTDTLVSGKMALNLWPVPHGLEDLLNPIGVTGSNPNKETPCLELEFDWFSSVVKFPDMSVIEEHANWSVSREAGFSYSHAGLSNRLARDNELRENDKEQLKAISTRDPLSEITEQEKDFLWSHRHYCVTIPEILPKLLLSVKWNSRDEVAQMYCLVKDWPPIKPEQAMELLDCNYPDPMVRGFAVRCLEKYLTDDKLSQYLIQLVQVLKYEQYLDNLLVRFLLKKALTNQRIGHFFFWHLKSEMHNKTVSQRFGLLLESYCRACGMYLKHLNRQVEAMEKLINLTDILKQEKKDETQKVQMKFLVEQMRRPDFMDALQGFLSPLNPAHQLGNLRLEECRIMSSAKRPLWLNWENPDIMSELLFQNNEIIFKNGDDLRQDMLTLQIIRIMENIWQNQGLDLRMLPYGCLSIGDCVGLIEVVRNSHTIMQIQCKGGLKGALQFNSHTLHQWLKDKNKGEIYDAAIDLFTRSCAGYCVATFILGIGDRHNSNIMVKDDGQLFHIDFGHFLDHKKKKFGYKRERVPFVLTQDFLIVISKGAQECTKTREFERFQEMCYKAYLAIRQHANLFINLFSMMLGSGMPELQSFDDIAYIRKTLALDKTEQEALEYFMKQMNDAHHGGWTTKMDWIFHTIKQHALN

SMILES	outcome	AC50
CCCCOCCOCCOC(C)=O	inactive	–
CC(=O)OC(C)c1ccccc1 (configuration not stated)	inactive	–
CC=C(C)C=CC=C(C)C	–	0.976 µM (active)
C=C(C)C1CC=C(C)C(OC(C)=O)C1 (configuration not stated)	–	25 µM (active)
O=C1CCCCCCCCCCC1	inactive	–
Oc1ccc(/C=C/c2cc(O)cc(O)c2)cc1	inactive	–

Biological target: sheep Cyclooxygenase-1 (Cox1), PTGS1 (gene 443551) (UniProt P05979)
Assay: NVS_ENZ_oCOX1: NovaScreen (NVS) Enzymatic Assay for sheep Cyclooxygenase-1 (Cox1) (AID 2283239);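 note: actives reduce cyclooxygenase activity so potencies are for inhibitors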
Method in brief: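 Colorimetric enzyme readout using sheep seminal-vesicle cyclooxygenase-1, measured 0.66 h post-dosing. Single-concentration duplicates at 25 uM first, then concentration series for actives, with DMSO as baseline and plate controls.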

sheep Cyclooxygenase-1 (Cox1), PTGS1 (gene 443551), sequence (P05979 whole entry, looked up): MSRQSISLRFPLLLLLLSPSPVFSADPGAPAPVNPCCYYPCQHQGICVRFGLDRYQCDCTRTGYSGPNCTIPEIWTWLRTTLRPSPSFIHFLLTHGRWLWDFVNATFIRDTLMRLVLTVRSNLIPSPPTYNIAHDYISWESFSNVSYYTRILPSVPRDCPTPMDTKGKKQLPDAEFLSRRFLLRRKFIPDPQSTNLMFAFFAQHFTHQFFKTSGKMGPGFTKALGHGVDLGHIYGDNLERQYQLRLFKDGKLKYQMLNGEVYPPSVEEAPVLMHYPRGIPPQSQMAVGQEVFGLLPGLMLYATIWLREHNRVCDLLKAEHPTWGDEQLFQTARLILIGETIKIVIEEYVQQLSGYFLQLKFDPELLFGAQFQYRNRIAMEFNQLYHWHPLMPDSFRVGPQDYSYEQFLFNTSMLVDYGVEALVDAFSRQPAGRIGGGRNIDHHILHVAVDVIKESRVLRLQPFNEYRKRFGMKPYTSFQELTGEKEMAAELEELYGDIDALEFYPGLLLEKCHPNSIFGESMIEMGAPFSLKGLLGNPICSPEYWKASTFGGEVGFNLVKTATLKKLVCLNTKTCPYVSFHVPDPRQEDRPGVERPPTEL

SMILES	outcome	AC50
CC(=O)OC(C)c1ccccc1 (configuration not stated)	inactive	–
Nc1nc(N)nc(-c2ccccc2)n1	inactive	–
CCCCCC1=CCCC1=O	–	25 µM (active)
Nc1cccc(N)n1	inactive	–
CCCCCCCCCCCC(C)=O	–	31.9 µM (active)
NNS(=O)(=O)c1ccc(Oc2ccc(S(=O)(=O)NN)cc2)cc1	inactive	–
Oc1ccc(/C=C/c2cc(O)cc(O)c2)cc1	–	7.5 µM (active)
